Data published in PubChem BioAssay (NCATS).
Results filed as inconclusive are left out. A call without a number means that no potency is given here. Calls of active or inactive are those of the source. The call rests on the fitted dose curve; in most records, active means well fitted inhibition curve with a large enough effect; inconclusive means small, poorly fitted or top-dose-only effect; inactive means flat fitted curve, though single readings scatter.

Columns and labels:
Experiment in all cases: qHTS profiling for inhibitors of Plasmodium falciparum proliferation (AID 504749); further: nearly all actives have a fitted effect of over 60% in size
Conditions in all cases: P. falciparum in erythrocytes, SYBR Green DNA, 72 h; series mostly up to 28.7 µM
DIV17 = system: DIV17
In short: (§1)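 Fluorescence of SYBR Green-bound parasite DNA, read at 485/535 nm, served as the growth measure. Infected erythrocytes were cultured with compound 72 h; artemisinin (0.29 uM) and DMSO wells defined the normalization range.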

DIV30 = system: DIV30
In short: as §1

FAB9 = system: FAB9
In short: as §1

GB4 = system: GB4
In short: as §1

HB3 = system: HB3
In short: as §1

ICS = system: ICS
In short: as §1

Dd2 = system: Dd2
In short: as §1

ECU = system: ECU
In short: as §1

JCK = system: JCK
In short: as §1

N140 = system: N140
In short: as §1
Potency means the concentration at half of the fitted maximal effect.

Row | Compound | Potency (DIV17) | Potency (DIV30) | Potency (FAB9) | Potency (GB4) | Potency (HB3) | Potency (ICS) | Potency (Dd2) | Potency (ECU) | Potency (JCK) | Potency (N140)
1 | CN(C)CCCN1c2ccccc2Sc2ccc(Cl)cc21 | 4.78 µM (active) | 9.53 µM (active) | inactive | 8.49 µM (active) | inactive | 4.47 µM (active) | – | – | – | –
2 | OCc1cc(C(O)CNCCCCCCOCCCCc2ccccc2)ccc1O (configuration not stated) | – | – | inactive | 9.53 µM (active) | inactive | – | inactive | inactive | inactive | inactive
3 | O=C(CCCN1CCN(c2ccccn2)CC1)c1ccc(F)cc1 | – | inactive | inactive | inactive | inactive | inactive | inactive | inactive | inactive | inactive
4 | CSc1ccc2c(c1)N(CCC1CCCCN1C)c1ccccc1S2 (configuration not stated) | 10.7 µM (active) | – | – | 10.7 µM (active) | inactive | 10 µM (active) | – | 11.2 µM (active) | – | –
5 | C[C@]12C[C@H](O)[C@H]3[C@@H](CCC4=CC(=O)CC[C@@]43C)[C@@H]1CC[C@@H]2C(=O)CO | inactive | inactive | – | inactive | – | inactive | – | – | – | –
6 | CC(=O)c1ccc2c(c1)N(CCCN(C)C)c1ccccc1S2 | – | inactive | inactive | – | inactive | inactive | – | inactive | – | inactive
7 | CN1CCCCC1CCN1c2ccccc2Sc2ccc(S(C)=O)cc21 (configuration not stated) | 12 µM (active) | – | inactive | – | inactive | 5.01 µM (active) | – | inactive | inactive | –
8 | CC(CN1c2ccccc2Sc2ccccc21)N(C)C (configuration not stated) | inactive | inactive | inactive | – | inactive | inactive | – | inactive | inactive | 4.47 µM (active)
9 | CN1CCC[C@@H]1Cc1c[nH]c2ccc(CCS(=O)(=O)c3ccccc3)cc12 | 7.57 µM (active) | – | inactive | – | inactive | 7.08 µM (active) | 12.6 µM (active) | – | inactive | –
10 | Cc1ccc2nc(N)[nH]c(=O)c2c1Sc1ccncc1 | – | inactive | – | 10.7 µM (active) | – | – | 11.2 µM (active) | – | 12.6 µM (active) | 3.98 µM (active)
